Screens deposited in PubChem BioAssay by National Center for Advancing Translational Sciences (NCATS).
D1 antag – Antagonist of Human D 1 Dopamine Receptor: qHTS. HEK293 TREx D1 cells, calcium flux, dopamine EC80; hits give low values. activity change, negative = inhibition, % at 10 µM. AID 504652, 2011. 360,000 tested, 3.2% active. D(1A) dopamine receptor (Homo sapiens), P21728; in the data active = activity change below about -30%; also: % is scaled to controls: 0 for no effect and ±100 for the full control effect
Target sequence (P21728 whole entry, looked up): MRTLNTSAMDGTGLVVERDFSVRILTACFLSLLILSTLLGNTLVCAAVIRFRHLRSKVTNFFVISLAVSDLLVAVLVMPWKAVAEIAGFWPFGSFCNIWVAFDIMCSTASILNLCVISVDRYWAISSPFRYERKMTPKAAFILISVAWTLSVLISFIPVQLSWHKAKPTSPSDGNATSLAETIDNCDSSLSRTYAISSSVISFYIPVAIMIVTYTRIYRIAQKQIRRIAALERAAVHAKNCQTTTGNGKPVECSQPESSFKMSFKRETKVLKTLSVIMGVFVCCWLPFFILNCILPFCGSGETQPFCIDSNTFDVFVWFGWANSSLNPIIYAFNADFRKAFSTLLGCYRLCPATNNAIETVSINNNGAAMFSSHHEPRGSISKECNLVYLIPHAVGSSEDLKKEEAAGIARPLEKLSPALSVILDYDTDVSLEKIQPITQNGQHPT
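Calcium flux readout: force-coupled, inducible Hek293 Trex D1 line, cells induced overnight at 30 C with tetracycline, dye-loaded 30–90 min at RT. Antagonism scored against EC80 dopamine challenge given 180 s after compound.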
D1 potentiator – Potentiators of Human D1 Dopamine Receptor: qHTS; HEK293 TREx D1 cells, calcium flux, dopamine EC20 potentiation; D(1A) dopamine receptor (Homo sapiens), P21728; AID 504651, 2011; 360,000 tested, 0.036% active; potentiation, % at 10 µM; in the data active = potentiation above about 30%; also: 0% is about no effect
TRHR agonist – qHTS for Small Molecule Agonists and Allosteric Enhancers of Human TRH Receptor: Primary Screen for Agonists; AID 493084, 2011; 360,000 tested, 0.18% active; Thyrotropin-releasing hormone receptor (Homo sapiens), P34981; activation, % at 2 µM; TRHR cells, calcium flux fluo-8, FDSS agonist mode; also: 0% is about no effect
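Agonist-mode FDSS calcium read (Ex 480/Em 530, 1 s cycles) in 1536-well TRHR cells with fluo-8 dye, after 10-cycle baseline and 23 nL compound addition; TRH at EC20 (10 nM final) added afterwards for the enhancer phase.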
D1 ag – Allosteric Agonists of the Human D1 Dopamine Receptor: qHTS; AID 504660, 2011; 360,000 tested, 1% active; D(1A) dopamine receptor (Homo sapiens), P21728; HEK293 T-REx D1 cells, calcium flux, agonist mode; activation, % at 2 µM; also: 0% is about no effect
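Inducible HEK293 T-REx D1 cells, force-coupled to calcium signalling, were plated at 4000 cells/well with tetracycline and held overnight at 30 C. After no-wash calcium dye loading, compound-evoked calcium rise over 180 s flagged agonists.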
TRHR PAM – qHTS for Small Molecule Agonists and Allosteric Enhancers of Human TRH Receptor: Primary Screen for Enhancers; TRHR cells, fluo-8 calcium fluorescence, EC20 TRH enhancement; Thyrotropin-releasing hormone receptor (Homo sapiens), P34981; enhancement, % at 2 µM; 360,000 tested, 0.66% active; in the data active = enhancement above about 30%; also: 0% is about no effect
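TRHR-expressing cells loaded with fluo-8 calcium dye were read kinetically (ex 480/em 530) during compound addition, then stimulated with an EC20 of TRH (10 nM final). Enhancement of the Gq-mediated intracellular calcium response was scored.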
An asterisk follows results filed as active; nt = no result shown. The list is not random: actives were taken first. Their share in the collection is about 4.6%. Rule as the data show it, unless noted: active = activation above about 30%; inactive = the rest.

SMILES | D1 antag | D1 potentiator | TRHR agonist | D1 ag | TRHR PAM
COC(=O)c1ccc(NC(=O)COC(=O)CCC2CCCC2)cc1 | -41.1* | nt | -0.1 | 13.5 | -3.4
CCCc1cc(C(=O)Nc2cccc3ccccc23)n(C)n1 | -2.6 | -3.4 | -1.6 | 2.6 | -0.4
c1ccc(NC2=NCCN2CCCC2CCCCC2)cc1 | -5.3 | -3.1 | 1.4 | 32.9* | -2.5
CCOC(=O)N1CCC(NC(=O)c2ccc(CNS(=O)(=O)c3ccc(F)cc3)cc2)CC1 | -34.1* | -4.6 | 0.0 | 3.5 | -7.0
O=[N+]([O-])c1ccc(OCC(O)CN(CCO)CCO)cc1 (stereo not drawn) | -34.7* | -1.2 | -0.4 | 3.6 | -2.4
CCC1CCC(N2CCN(c3ccc([N+](=O)[O-])cc3)CC2)CC1 (stereo not drawn) | -16.3 | -4.5 | 0.0 | 1.1 | -1.0
CCN(CC(=O)NC1CCS(=O)(=O)C1)S(=O)(=O)c1cc(C)ccc1C (stereo not drawn) | -55.0* | -11.7 | 0.5 | 0.1 | -1.9
Cc1nnc(N2C(=O)C(O)=C(C(=O)c3ccco3)C2c2ccc(C(C)C)cc2)s1 (stereo not drawn) | -2.7 | -2.2 | 15.5 | 51.2* | -1.5
CC(C)c1ccc(C2NC(=O)NC3=C2CCc2ccccc23)cc1 (stereo not drawn) | -3.4 | 0.1 | -1.0 | 2.5 | 8.0
COCCC1CCCCN1C(=O)c1cc(COc2cccc(C(C)=O)c2)on1 (stereo not drawn) | -49.1* | -7.5 | 0.4 | 11.5 | -0.2
CCOc1ccc(NC(=O)c2cc(S(=O)(=O)N3CCc4ccccc43)ccc2F)cc1 | 9.7 | -2.2 | -0.3 | -1.0 | -1.0
CCN1C(=O)[C@H]2[C@@H](c3ccc(-c4ccc(OC)cc4)cc3)N3CCCC[C@@]3(C(=O)OC)[C@H]2C1=O | -5.8 | -4.0 | 0.3 | 3.8 | 1.0
COc1cc(C2CC(=O)Nc3cc4c(cc32)OCCO4)cc(OC)c1O (stereo not drawn) | -3.9 | -2.0 | 0.6 | -0.3 | 7.6
C=C(C(=O)Nc1ccccc1)c1ccc(C)cc1 | -49.2* | 2.8 | -0.5 | 4.2 | 1.8
N#C/C(=C\c1ccc(-c2ccc(Cl)c(C(=O)O)c2)o1)c1nc2ccccc2[nH]1 | 9.9 | 0.0 | 26.1 | 13.8 | 3.3
CCOC(=O)c1ccccc1NC(=O)Cn1c(=O)n(CCCC(=O)NCc2ccc3c(c2)OCO3)c(=O)c2ccccc21 | -6.9 | 4.4 | 0.0 | -1.4 | 2.9
CN(C)c1ccc(/C=C/C=N/Nc2nc(N3CCOCC3)nc(N3CCOCC3)n2)cc1 | -34.9* | -7.8 | 0.6 | -0.9 | 7.7
Cc1nn(CCC(=O)NCc2ccc(Cl)cc2)c(=O)c2nn(-c3ccccc3)c(C)c12 | -2.2 | -0.4 | 0.1 | 2.0 | -3.5
Cc1cccc(N2CCN(C(=O)c3cc4ccc5cccnc5c4[nH]3)CC2C)c1 (stereo not drawn) | 13.0 | -1.0 | -0.8 | 8.3 | -10.2
C=Cc1nc(Nc2cc(F)cc(F)c2)nc(NC2CCCC2)n1 | -10.4 | -9.7 | 1.1 | 0.3 | 3.9
CCN1CCCC1CNC(=O)Cn1nc(C)n2c(cc3cc(F)ccc32)c1=O (stereo not drawn) | 10.1 | 3.5 | 0.8 | 3.1 | 35.4*
Cc1ccccc1Nc1c(-c2ccc(N3CCOCC3)cc2)nc2ccc(Cl)cn12 | 6.7 | -1.0 | 0.4 | 1.8 | 3.6
CC1CCN(CCCOc2ccc(OCc3ccccc3)cc2)CC1 | -39.7* | -9.8 | 1.8 | 75.6* | -1.4
Cc1cc2nc(CCl)cc(=O)n2[nH]1 | 5.0 | -3.0 | 0.4 | 2.3 | -0.7
O=C(Nc1ccc(N2CCCC2)c(Cl)c1)c1ccc([N+](=O)[O-])o1 | 9.9 | 5.6 | -0.6 | 1.0 | 12.8
SMILES | D1 antag | D1 potentiator | TRHR agonist | D1 ag | TRHR PAM
Cc1nc(-c2ccc(C)c(S(=O)(=O)N3CCC(C(=O)NCc4ccc(Cl)cc4)CC3)c2)no1 | -16.6 | 1.8 | -0.3 | 0.8 | 30.3*
Cc1ccc(NC(=O)C2=CC(c3ccc(C)cc3)=NS(=O)(=O)N2C)cc1 | -2.2 | -5.7 | 0.3 | 15.6 | -2.1
CCOc1ccccc1CNC(=O)Cn1c(-c2ccccc2)cc(C(C)=O)c1C | -11.0 | -0.2 | -0.1 | -0.8 | -2.6
O=C(COc1ccc(Cl)cc1)OCC(=O)N1CCCC1 | 1.9 | 0.7 | -0.3 | 2.7 | -0.1
Cn1c2ccccc2c(=O)c2c(=O)n(C3CCCCC3)c(-c3cccs3)nc21 | -32.2* | -3.6 | 23.4 | 116.3* | -12.6
CCN1CN=C(NS(=O)(=O)c2ccc(C)cc2)NC1 | nt | -0.8 | 0.2 | 34.3* | 8.5
Cc1ccc(Nc2nc(-c3cccnc3)cs2)cc1Cl | -4.2 | -4.7 | 0.5 | 5.9 | -0.8
CCc1ccc(CNC(=O)c2nn(-c3ccc(C)c(C)c3)nc2CO)cc1 | 0.9 | -2.2 | 3.5 | 7.2 | 0.6
Cc1ccc(C(=O)CNc2ccccc2)cc1 | -3.7 | 1.3 | -1.2 | 3.1 | 0.2
CCOC(=O)c1c(CSC(=N)N)n(-c2ccc(Br)cc2)c2cc(Br)c(OC(C)=O)cc12 | 1.7 | 9.3 | 2.1 | 40.4* | 0.0
O=C(CN1C(=O)COc2ccc(S(=O)(=O)Nc3ccccc3)cc21)Nc1cccc(Cl)c1 | -2.8 | -1.0 | 0.8 | 3.9 | -20.5
CCC1CN(C(=O)N2CCC(C(=O)NCc3ccccc3C)CC2)c2ccccc2O1 (stereo not drawn) | -8.2 | -2.2 | -0.3 | 6.0 | 0.1
Cc1ccc(OC(=O)c2cc(-c3ccc4c(c3)OCCO4)on2)c(C)c1 | 11.7 | -1.9 | 0.9 | 8.4 | 3.5
CCCn1nc(C(=O)NNC(=O)CCCOc2ccc(OC)cc2)c2ccccc2c1=O | -17.9 | -4.2 | 0.2 | 2.6 | -3.2
Cc1cc(NC(=O)Nc2ccc(Cl)c(Cl)c2)n(-c2ccccc2)n1 | -44.3* | -0.2 | 0.5 | 20.9 | -5.8
Cc1cc(C)nc(N/N=C/C2=C(N3CCOCC3)C(=C\c3ccc(Cl)cc3)/CC2)n1 | -1.3 | -2.4 | -0.7 | -2.3 | 0.2
N#Cc1nc(/C=C/c2ccc(F)cc2)oc1N1CCCCCC1 | -5.5 | -0.8 | -0.8 | 0.5 | -4.2
COc1ccccc1CNC(=O)Cc1csc2nc(-c3ccccc3)cn12 | -35.5* | -3.0 | -0.1 | -1.6 | -1.7
CCCCOc1ccc(C(=O)Nc2cccc(-c3nc4cccnc4s3)c2)cc1 | 2.5 | 1.6 | -0.4 | -1.0 | 4.7
Nc1c(C(=O)c2ccccc2)sc2nsc(SCCN3CCCC3)c12 | -34.5* | -3.9 | 54.1* | 166.6* | -8.2
Nc1c(C(=O)Nc2ccccc2Br)sc2nc(-c3cccs3)ccc12 | -9.2 | -0.8 | 2.1 | 7.9 | -3.8
CCN1CCN(c2ncnc3c2cnn3-c2cc(Cl)ccc2C)CC1 | -16.5 | 0.7 | 0.1 | 1.0 | -1.8
O=C1Nc2ccccc2C12OCCCO2 | -43.7* | -3.0 | 0.0 | 3.3 | -7.3
COCCNC(=O)C1CCN(S(=O)(=O)c2ccc3c(c2)CCCN3C(C)=O)CC1 | 18.8 | -2.9 | 0.6 | 0.9 | -4.2
